We go through nine compounds from PubChem BioAssay (Tox21).

Assay [1] in a line: qHTS assay for small molecule agonists of the p53 signaling pathway - cell viability (AID 651633; calls by dose curve;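 note: p53RE-bla HCT reporter cells with a stable beta-lactamase p53 reporter; series mostly up to about 83 µM; nearly all actives have a fitted effect of over 30% in size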). The method, boiled down:
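p53RE-bla cells, seeded at 4,000 per well and rested 5 h at 37 C/5% CO2, received compounds in DMSO for 16 h at 37 C. CellTiter-Glo was then added, and luminescence was read after 30 min at room temperature to gauge cytotoxicity.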
Background: qHTS replaces the single test concentration by a dilution series.

Assay [2] is described as follows: qHTS assay for small molecules that induce genotoxicity in human embryonic kidney cells expressing luciferase-tagged ATAD5 - cell viability (AID 651634; calls by dose curve; note: nearly all actives have a fitted effect of over 25% in size; note: potency is the fitted concentration of half-maximal effect). The method, boiled down: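 Here HEK293T cells with the ATAD5 luciferase reporter are incubated with test compounds for 15.5 hr, and cytotoxicity is then gauged by measuring protease activity in live cells using fluorescence.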

The nature of assay [3]: qHTS assay for small molecule disruptors of the mitochondrial membrane potential - cell viability (AID 720634; calls by dose curve;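 note: human HepG2 liver cancer cells; series mostly up to about 83 µM; nearly all actives have a fitted effect of over 20% in size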). The method, boiled down: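 Viability of HepG2 cells is scored from ATP content by luminescence; cells are exposed to compound for 1 hr at 37 C and 5% CO2, then dosed with m-MPI dye before the CellTiter-Glo reagent.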
Assay [4] can be described thus: qHTS assay for small molecule disruptors of the mitochondrial membrane potential (AID 720635). Note: potency is the fitted concentration of half-maximal effect. The method, boiled down: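 HepG2 cells (2,000/well) attached overnight at 37C, then took compound for 1 hr at 37C, 5% CO2. Mito-MPS dye was added for 30 min; fluorescence was read at 490/535 nm (monomers) and 540/590 nm (aggregates).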
A short description of assay [5]: qHTS assay to test for compound auto fluorescence at 590 nm (red) in HepG2 cells (AID 720674). In short, it runs like this: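 Compound auto-fluorescence is scored relative to Rose Bengal sodium, measured at 540/590 nm in live HepG2 cultures after 1 hr compound contact (37 C, 5% CO2).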
A short description of assay [6]: qHTS assay to test for compound auto fluorescence at 535 nm (green) in HepG2 cells (AID 720675).
Assay [7] can be described thus: qHTS assay to test for compound auto fluorescence at 460 nm (blue) in HEK293 cells (AID 720678). The method, boiled down: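 HEK293 cells (2,000 per well, medium with 10% dialyzed FBS) attached for 4-5 hr at 37C, then received compound and stood overnight at 37C, 5% CO2. Blue fluorescence was read at Ex/Em 405/460 nm and expressed relative to triamterene.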
A short description of assay [8]: qHTS assay to test for compound auto fluorescence at 590 nm (red) in HEK293 cells (AID 720679). In short, it runs like this: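 HEK293 cells (2,000/well, medium with 10% dialyzed FBS) attached for 4-5 hr at 37C, received 23 nL compound and were incubated overnight at 37C, 5% CO2. Red fluorescence was then read at 540/590nm Ex/Em, referenced to Rose Bengal sodium.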

The nature of assay [9]: qHTS assay for small molecules that induce genotoxicity in human embryonic kidney cells expressing luciferase-tagged ATAD5 (AID 651632). Note: nearly all actives have a fitted effect of over 15% in size. In short, it runs like this: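 DMSO vehicle served as the control. HEK293T reporter cells, 16 hr at 37C, then 30 min Amplite at room temperature; ATAD5 induction is measured as luciferase activity.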

Structures are written as SMILES. Results filed as inconclusive are left out. Activity calls are given as the source filed them. Unless noted, calls come from the whole dose curve; as a rule, active = well fitted curve in the direction sought with a large enough effect in the repeat runs; inconclusive = weak or mixed curves; inactive = no such curve, though single readings can be large; an effect the other way counts as inactive or inconclusive.

For the compound `CC(C)(O)Cc1ccccc1`, the Potency result in assay [1], in assay [2], in assay [3], in [4] and in assay [7] was “inactive” throughout. Moreover, the result in assay [5], in assay [6] and in [8] was inactive.

Take `CC(=O)c1ccc(C)cc1`: the Potency entry in assay [9], in [2], in [3] and in [7] was “inactive” each time. Further, the outcome in assay [6] was inactive.

For the compound `O=C(O)Cc1cc(I)c(Oc2cc(I)c(O)c(I)c2)c(I)c1`, the Potency result in [9], in assay [3] and in [7] was “inactive” in each case. Besides, the call in assay [5] and in assay [6] was inactive.

Consider `CCCC=O`, for which the Potency entry in [1], in [2], in [3], in assay [4] and in assay [7] was “inactive” each time. Besides, the call in assay [6] and in assay [8] was inactive.

As for `CCC(C)(C)C1CCC(OC)CC1` (stereo not given), the Potency result in assay [9], in [2], in assay [3] and in assay [7] was “inactive” throughout. The compound was called inactive in [6] and in assay [8].

In the case of `Nc1ccn(C2CO[C@H](CO)O2)c(=O)n1` (stereo not given in full), the Potency result in [9], in assay [2], in [3] and in assay [7] was “inactive” throughout. Moreover, the outcome in [5], in [6] and in [8] was inactive.

`O=S(=O)(c1cccc2cnccc12)N1CCCNCC1`: the Potency result in [9], in [1], in [3] and in [7] was “inactive” throughout. The call in [5] and in [8] was inactive.

`CCN1CCN(c2cc3c(cc2F)c(=O)c(C(=O)O)cn3C2CC2)CC1`: the Potency entry in assay [1], in assay [2], in [3] and in [7] was “inactive” each time. Besides, the result in assay [6] and in assay [8] was inactive.

Turning to `COC(=O)C1=C(C)NC(C)=C(C(=O)OCC(C)=O)C1c1ccccc1[N+](=O)[O-]` (stereo not given), the Potency entry in assay [9], in assay [3] and in [7] was “inactive” each time. Moreover, the values for the Potency in assay [2] and in [4] were 23.7 µM (active) and 9.44 µM (active), respectively.
